Rows were chosen to be rich in hits. Some 2.1% of all compounds tested hit in one or more screens of this group.
Abeta rescue: qHTS for compounds that reverse cellular toxicity of Amyloid beta (A-beta) peptide in yeast: Primary Screen | Potency, µM (series often up to 46.1 µM), most hits filed as activators | AID 1347071, 2019 | 410,000 compounds, 0.063% hits | yeast expressing A-beta42, growth rescue, OD600, 48 h; response scale: 0% DMSO, 100% iron-clioquinol control; note: nearly all actives have a fitted effect of over 55% in size
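Yeast growth medium received pinned compounds, then yeast cells expressing toxic A-beta were added; plates incubated at 30 C for 48 hr. Growth read as absorbance at 600 nm, normalized to DMSO and equimolar FeCl3 plus clioquinol controls.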
FUS yeast rescue: qHTS for Suppressors of FUS Proteinopathy: Primary screen using FUS-linked yeast assay; S. cerevisiae FUS-expressing, growth rescue, OD600, 24 h; Potency, µM (series often up to 76.6 µM), most hits filed as activators; 390,000 compounds, 0.24% hits;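 note: plate controls were DMSO vehicle for no effect and reference control for full effect; nearly all actives have a fitted effect of over 55% in size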
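Compound concentration series was pinned onto galactose-induced FUS-expressing yeast seeded at OD 0.005. Plates sat 24hr at 30C; absorbance at 600 nm gave growth. DMSO served as background control.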
TDP-43 yeast inh: qHTS of TDP-43 Inhibitors; AID 652104, 2013; 410,000 compounds, 1.8% hits; Potency, µM (top dose mostly 46.1 µM), inactives show top-dose growth rescue (activation), hits mostly activators; TDP-43 expressing yeast growth rescue, BacTiter-Glo, 24 h; note: % of control where 0% means no effect; nearly all actives have a fitted effect of over 50% in size
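Growth rescue of TDP-43-toxic yeast measured as ATP luminescence (BacTiter-Glo). Cells grown to mid-log in raffinose, induced in galactose at OD600=0.02, exposed to compound 24 hr at 30 deg C.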
aSyn yeast inh: qHTS of alpha-syn Inhibitors. Yeast expressing alpha-synuclein, growth rescue, BacTiter-Glo, 24 h. Potency, µM (doses to about 46.1 µM), for the others: at the highest dose growth rescue (activation), actives largely listed as activators. 370,000 compounds, 0.14% hits. AID 652106, 2013; note: % of control where 0% means no effect; nearly all actives have a fitted effect of over 65% in size
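Readout is rescue of growth in alpha-synuclein-expressing yeast, so inhibitors of toxicity appear as activators. Growth after 24 hr at 30 deg C in galactose medium is quantified by luminescence.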
Active calls of the source: *; [ ] = remark or other dose. Calls come from the whole dose curve; as a rule, active = well fitted curve in the direction sought with a large enough effect; inconclusive = small, poorly fitted or top-dose-only effect, or another doubt; inactive = no such curve, though single readings can be large; an effect the other way counts as inactive or inconclusive. Potency is the fitted concentration of half-maximal effect.

What do the screens show for `CC(CCc1ccccc1)NC(=O)CCC(=O)N1CCC(C(N)=O)CC1` (stereo unspecified)?
Abeta rescue: inactive; FUS yeast rescue: inactive; TDP-43 yeast inh: -2%; aSyn yeast inh: -2%

How did CN(C)C(=O)c1ccc(NC(=O)COC(=O)C2CCN(S(=O)(=O)c3ccc4c(c3)OCCO4)CC2)cc1 do in these assays?
Abeta rescue: inactive; TDP-43 yeast inh: 25%; aSyn yeast inh: 3%

Results for COCCCn1c(-c2ccco2)nc2ccccc2c1=O ?
Abeta rescue: inactive; FUS yeast rescue: inactive; TDP-43 yeast inh: 18%; aSyn yeast inh: -18%

What do the screens show for `COC(=O)[C@]12C[C@H](CC(=O)NCc3cccc4ccccc34)C(=O)N(CCc3ccc(OC)c(OC)c3)C1=C[C@H](C(C)C)O[C@@H]2C1CC1`?
FUS yeast rescue: 13µM*

What do the screens show for `COc1cccc(N2CCN(c3ncnc4c3nc3n4CCCCC3)CC2)c1`?
Abeta rescue: inactive; FUS yeast rescue: inconclusive; TDP-43 yeast inh: 18µM*

Results for COc1cccc(CNC(=O)c2c(C)nn(-c3cccc(C)c3)c2-n2cccc2)c1 ?
Abeta rescue: inactive; FUS yeast rescue: inactive; TDP-43 yeast inh: 35µM*

What do the screens show for `COc1ccc(C(O)c2nc(-c3ccc(Cl)cc3)cs2)cc1` (stereo unspecified)?
Abeta rescue: inconclusive; FUS yeast rescue: inactive; TDP-43 yeast inh: inconclusive; aSyn yeast inh: 11µM*

Results for C=C(C)c1nc2cc(OC)c(OC)cc2c(=O)o1 ?
Abeta rescue: inactive; FUS yeast rescue: inactive; TDP-43 yeast inh: 15%; aSyn yeast inh: 13%

How did Cc1cccc(C2=NN(c3ccccc3)[C@@H](C(=O)N3CCOC3=O)[C@@H]2c2ccc(F)cc2)c1 do in these assays?
Abeta rescue: inactive; FUS yeast rescue: 5.6µM*; TDP-43 yeast inh: 1%; aSyn yeast inh: 23%

What do the screens show for `COc1cc(OC)c2c(c1)S(=O)(=O)C(c1ccccc1)=C2N`?
Abeta rescue: 16µM*; FUS yeast rescue: inactive; TDP-43 yeast inh: 5%; aSyn yeast inh: 1%

What do the screens show for `CC(=O)c1sc(Nc2ccc3c(c2)OCO3)nc1C`?
Abeta rescue: inactive; FUS yeast rescue: inactive; TDP-43 yeast inh: 13µM*; aSyn yeast inh: 30%

Results for c1ccc(OCCNc2ccn3nc(-c4cccs4)cc3n2)cc1 ?
Abeta rescue: inactive; FUS yeast rescue: inactive; TDP-43 yeast inh: 14µM*; aSyn yeast inh: -1%

Results for O=C(O)C1CSC2c3ccccc3C(=O)N12 (stereo unspecified) ?
Abeta rescue: inactive; FUS yeast rescue: inactive; TDP-43 yeast inh: -8%; aSyn yeast inh: 1%

What do the screens show for `CCCCC(=O)Nc1cccc(OCc2cc(=O)n3ccccc3n2)c1`?
Abeta rescue: inactive; FUS yeast rescue: inactive; TDP-43 yeast inh: 0%

Results for CC(=O)Nc1cc(-c2ccccc2F)cn2c(-c3ccccc3)cnc12 ?
Abeta rescue: inactive; FUS yeast rescue: inactive; TDP-43 yeast inh: 20µM*; aSyn yeast inh: 5%

Results for Cc1ccc(Nc2ccc(C(=O)O)cc2[N+](=O)[O-])cc1 ?
Abeta rescue: inactive; FUS yeast rescue: inactive; TDP-43 yeast inh: 2.8µM*; aSyn yeast inh: 1%

Results for Cc1ccc(Nc2nc(Cl)c(C=O)s2)cc1Cl ?
Abeta rescue: inactive; FUS yeast rescue: inactive; TDP-43 yeast inh: 3%; aSyn yeast inh: -2%

Results for Cc1nn(C)cc1CNC(=O)c1ccc(Br)o1 ?
Abeta rescue: inactive; FUS yeast rescue: inactive; TDP-43 yeast inh: -19%; aSyn yeast inh: -1%

What do the screens show for `CCn1c(/C=C2\C(=O)Nc3ccccc32)nc2ccccc2c1=O`?
Abeta rescue: inactive; FUS yeast rescue: inactive; TDP-43 yeast inh: -20%; aSyn yeast inh: 9%

What do the screens show for `O=C(/C=C/c1c(F)cccc1Cl)N1CCc2ccccc2C1`?
Abeta rescue: inactive; FUS yeast rescue: inactive; TDP-43 yeast inh: 7.9µM*; aSyn yeast inh: inconclusive

What do the screens show for `O=C(NCc1ccco1)c1ccc(Oc2ccccc2)cc1`?
Abeta rescue: inactive; FUS yeast rescue: inactive; TDP-43 yeast inh: 20µM*; aSyn yeast inh: 0%

What do the screens show for `Cc1nc2cc(S(=O)(=O)N(C)C)ccc2n1-c1ccccc1`?
Abeta rescue: inactive; FUS yeast rescue: inactive; TDP-43 yeast inh: 11%; aSyn yeast inh: 2%

Results for Cc1ccc(C(=O)CNc2ccc(C)c(Cl)c2)cc1 ?
Abeta rescue: inactive; TDP-43 yeast inh: -3%; aSyn yeast inh: -9%

What do the screens show for `Cc1ccc(CSc2nc3cccnc3n2Cc2ccc(C(=O)NCc3cccs3)cc2)cc1`?
Abeta rescue: inactive; FUS yeast rescue: inactive; TDP-43 yeast inh: 8%

What do the screens show for `COCCNC(=O)c1c(N)n(CCC2=CCCCC2)c2nc3ccccc3nc12`?
Abeta rescue: inactive; FUS yeast rescue: 40µM*; TDP-43 yeast inh: inconclusive; aSyn yeast inh: -52%

Results for FC(F)(F)c1ccc(-c2nnc(-c3cccnc3)o2)cc1 ?
Abeta rescue: inactive; FUS yeast rescue: inactive; TDP-43 yeast inh: 13µM*; aSyn yeast inh: 3%

Results for CC1=CC(=C(C#N)C#N)C=C(C)N1Cc1ccc(Cl)cc1 ?
Abeta rescue: inactive; FUS yeast rescue: inactive; TDP-43 yeast inh: 0%; aSyn yeast inh: 0%

How did Cc1cccc(C)c1NS(=O)(=O)c1ccc(-c2cnc(C3CC3)o2)cc1 do in these assays?
Abeta rescue: inactive; FUS yeast rescue: inactive; TDP-43 yeast inh: 25µM*; aSyn yeast inh: inconclusive

Results for Fc1ccc(-c2nc3ccc(Cl)cn3c2Cc2cccc(Cl)c2)cc1 ?
Abeta rescue: inactive; FUS yeast rescue: inactive; TDP-43 yeast inh: 25%; aSyn yeast inh: -1%

Results for COc1ccc(NC(=O)C2Cc3c(-c4ccccc4Oc4ccccc4)ccnc3O2)cc1OC (stereo unspecified) ?
Abeta rescue: inactive; FUS yeast rescue: inconclusive; TDP-43 yeast inh: 11µM*; aSyn yeast inh: 6%

Results for COc1ccc(NC(=O)CNC(c2ccccc2)c2ccccc2)cc1Cl ?
Abeta rescue: inactive; FUS yeast rescue: inactive; TDP-43 yeast inh: -18%; aSyn yeast inh: 3%

Results for COc1ccccc1CNS(=O)(=O)c1ccc(Cl)s1 ?
Abeta rescue: inactive; FUS yeast rescue: inactive; TDP-43 yeast inh: 13µM*; aSyn yeast inh: 16%

Results for Nc1ccc2oc(=O)c3ccccc3c2c1 ?
Abeta rescue: inactive; TDP-43 yeast inh: 13µM*; aSyn yeast inh: 19%

Results for O=C(NNC(=S)NC(=O)c1ccccc1)c1cccc([N+](=O)[O-])c1 ?
Abeta rescue: inconclusive; FUS yeast rescue: inactive; TDP-43 yeast inh: 27%; aSyn yeast inh: -2%

Results for CCCCNC(=O)c1ccc2c(OCC)n(CCCC)nc2c1 ?
Abeta rescue: inactive; FUS yeast rescue: inactive; TDP-43 yeast inh: 0%; aSyn yeast inh: 5%

Screens as filed in PubChem BioAssay.
